Data as given in PubChem BioAssay (NCI).
About 83,000 compounds went through this panel and 20% of them were active in at least one assay; those are over-represented in the sample as a whole.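 Plates (96-well) were seeded with cells, treated with compound at one concentration, and incubated for 48 hours before percent growth was determined.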 Activity calls are given as the source filed them. The calls were made as follows: active = growth percent below 10; inactive = the rest.

Each compound was assayed on CCRF-CEM leukemia (assay: NCI-60 one-dose screen, 48 h (100 = growth as untreated, 0 = no growth, -100 = all killed)). Conditions: 10 µM unless noted.

SMILES	growth
CC(=O)C1C(=O)C(=O)N(c2ccc(Cl)c(Cl)c2)C1=O (centres undefined)	115% (inactive)
NNc1ncnc2nc[nH]c12	37.8% (inactive)
CC1(C)CC(=O)C=C(N)C1	124% (inactive)
C=CCc1cc(OC)c(OC)c(OC)c1	104% (inactive)
C/C(O)=C(/C=N/C(=S)Nc1ccccc1)C(=O)Nc1ccccc1C	90.9% (inactive)
CSc1nsc(N)n1	108% (inactive)
NC(CSSCC(N)C(=O)O)C(=O)O (centres undefined)	-10.1% (active)
CC(C)N1CC(=O)N2CSCC2C1=O (centres undefined)	107% (inactive)
CN(C)c1ncnc2c1cnn2C	87.4% (inactive)
CC(=O)NNC(=S)/N=C\C(C(=O)c1ccccc1)=C(/O)c1ccccc1	102% (inactive)
Cc1onc(-c2c(F)cccc2Cl)c1-c1ncc(-c2ccc(Br)cc2)o1	39.5% (inactive)
Cc1ccc(S(=O)(=O)Oc2ccc3sc4c(CO)ccc(NCCN(C)C)c4c(=O)c3c2)cc1	-27.9% [100 µM] (active)
C/C(Cc1ccccc1)=N\O	-29.9% (active)
CCCCCC/C=C\CCCCCCCCCc1cc(O)cc(OC)c1O	-0.181% (active)
CC1(C)OC2C(CO)OC(n3ccc(=O)[nH]c3=O)C2O1 (centres undefined)	101% (inactive)
C/C=C/C1OCC(CC)C(CCC)O1 (centres undefined)	85.4% (inactive)
O=c1nc(Nc2cccc(Cl)c2)oc2cc(Cl)oc(=O)c12	56.7% (inactive)
NC(CO)(CO)c1ccccc1	90% (inactive)
CN=S(=O)(OCCCCCOS(=O)(=NC)c1ccc(C)cc1)c1ccc(C)cc1 (centres undefined)	39.6% (inactive)
